Measured values from PubChem BioAssay AID1159580 (chemical genetic matrix, 2015).
Hit rate of the full screen: of about 5,500 compounds, about 2,000 (36%) were called active. Inconclusive results (about 18%) are left out. Rule as the data show it: active = normalized growth mostly below about 0.91 (no sharp cut-off); inconclusive = no clear call, values can overlap the other calls; inactive = mostly above about 0.92. This is one part of the list.

Assay: chemical genetic growth profiling, strain panel (AID 1159580);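 also: tested at 20 µM; growth read once vehicle control cultures reached saturation at 30 °C; 1 = growth at the plate median or of vehicle wells; lower values mean less growth of the strain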
Conditions: growth OD

Measured: normalized growth

CC1Cc2ccccc2N1NC(=O)c1ccc(Cl)c(S(N)(=O)=O)c1 (centres undefined)
inactive: S. cerevisiae deletion strains, locus YJR043C, strain POL32, active compounds read low 1.02 | S. cerevisiae deletion strains, locus YJR066W, strain TOR1, active compounds read low 0.94 | S. cerevisiae deletion strains, locus YJR075W, strain HOC1, active compounds read low 1.01 | S. cerevisiae deletion strains, locus YKL009W, strain mrt4, active compounds read low 1.01 | S. cerevisiae deletion strains, locus YKL068W, active compounds read low 0.994 | S. cerevisiae deletion strains, locus YKL085W, strain MDH1 (second series), active compounds read low 0.988 | S. cerevisiae deletion strains, locus YKL085W, strain MDH1, active compounds read low 0.988 | S. cerevisiae deletion strains, locus YKL160W, strain elf1, active compounds read low 0.991 | S. cerevisiae deletion strains, locus YKR001C, strain vps1, active compounds read low 1.01 | S. cerevisiae deletion strains, locus YKR026C, strain gcn3, active compounds read low 0.997 | S. cerevisiae deletion strains, locus YKR091W, strain srl3, active compounds read low 0.997 | S. cerevisiae deletion strains, locus YLL001W, strain dnm1, active compounds read low 0.994 | S. cerevisiae deletion strains, locus YLL026W, active compounds read low 0.999 | S. cerevisiae deletion strains, locus YLL041C, strain sdh2, active compounds read low 0.998 | S. cerevisiae deletion strains, locus YLR027C, strain aat2, active compounds read low 1 | S. cerevisiae deletion strains, locus YLR039C, strain RIC1, active compounds read low 1.03 | S. cerevisiae deletion strains, locus YLR058C, strain SHM2, active compounds read low 1.01 | S. cerevisiae deletion strains, locus YLR102C, strain apc9, active compounds read low 0.989 | S. cerevisiae deletion strains, locus YLR113W, strain HOG1, active compounds read low 1 | S. cerevisiae deletion strains, locus YLR221C, strain rsa3, active compounds read low 0.989 | S. cerevisiae deletion strains, locus YLR258W, strain gsy2, active compounds read low 1.01 | S. cerevisiae deletion strains, locus YLR262C, strain YPT6 (second series), active compounds read low 0.996 | S. cerevisiae deletion strains, locus YLR262C, strain YPT6, active compounds read low 1.04 | S. cerevisiae deletion strains, locus YLR268W, strain sec22, active compounds read low 1.03 | S. cerevisiae deletion strains, locus YLR320W, strain mms22, active compounds read low 1 | S. cerevisiae deletion strains, locus YLR330W, strain CHS5, active compounds read low 1.01 | S. cerevisiae deletion strains, locus YLR342W, strain FKS1 (second series), active compounds read low 1.01 | S. cerevisiae deletion strains, locus YLR342W, strain FKS1, active compounds read low 0.999 | S. cerevisiae deletion strains, locus YLR357W, strain rsc2, active compounds read low 1.03 | S. cerevisiae deletion strains, locus YLR370C, strain arc18, active compounds read low 1.01 | S. cerevisiae deletion strains, locus YLR371W, strain rom2, active compounds read low 0.99 | S. cerevisiae deletion strains, locus YLR384C, strain iki3, active compounds read low 1.01 | S. cerevisiae deletion strains, locus YLR418C, strain cdc73, active compounds read low 0.989 | S. cerevisiae deletion strains, locus YML016C, strain PPZ1, active compounds read low 1.01 | S. cerevisiae deletion strains, locus YML032C, strain rad52, active compounds read low 0.994 | S. cerevisiae deletion strains, locus YML120C, strain ndi1, active compounds read low 0.987 | S. cerevisiae deletion strains, locus YML124C, strain tub3, active compounds read low 0.999 | S. cerevisiae deletion strains, locus YMR058W, strain fet3, active compounds read low 1.01 | S. cerevisiae deletion strains, locus YMR078C, strain ctf18, active compounds read low 0.994 | S. cerevisiae deletion strains, locus YMR125W, strain sto1, active compounds read low 1.01 | S. cerevisiae deletion strains, locus YMR129W, active compounds read low 1.01 | S. cerevisiae deletion strains, locus YMR205C, strain PFK2, active compounds read low 0.985 | S. cerevisiae deletion strains, locus YMR223W, strain ubp8, active compounds read low 0.977 | S. cerevisiae deletion strains, locus YMR231W, strain pep5, active compounds read low 1 | S. cerevisiae deletion strains, locus YMR263W, strain SAP30, active compounds read low 1.02 | S. cerevisiae deletion strains, locus YMR307W, strain GAS1, active compounds read low 1.04 | S. cerevisiae deletion strains, locus YNL067W, strain RPL9B, active compounds read low 1.01 | S. cerevisiae deletion strains, locus YNL071W, strain lat1, active compounds read low 1.01 | S. cerevisiae deletion strains, locus YNL183C, strain NPR1, active compounds read low 0.958 | S. cerevisiae deletion strains, locus YNL209W, strain ssb2, active compounds read low 1 | S. cerevisiae deletion strains, locus YNL233W, strain BNI4, active compounds read low 1.01 | S. cerevisiae deletion strains, locus YNL248C, strain rpa49, active compounds read low 0.989 | S. cerevisiae deletion strains, locus YNL250W, strain rad50, active compounds read low 0.984 | S. cerevisiae deletion strains, locus YNL271C, strain bni1, active compounds read low 0.995 | S. cerevisiae deletion strains, locus YNL298W, strain CLA4, active compounds read low 0.995 | S. cerevisiae deletion strains, locus YNL307C, strain MCK1, active compounds read low 0.996 | S. cerevisiae deletion strains, locus YNL322C, strain KRE1 (second series), active compounds read low 0.997 | S. cerevisiae deletion strains, locus YNR049C, strain mso1, active compounds read low 1 | S. cerevisiae deletion strains, locus YNR052C, strain pop2, active compounds read low 0.991 | S. cerevisiae deletion strains, locus YOL006C, strain TOP1, active compounds read low 1.01 | S. cerevisiae deletion strains, locus YOL012C, strain htz1 0.983 | S. cerevisiae deletion strains, locus YOL147C, strain pex11, active compounds read low 1 | S. cerevisiae deletion strains, locus YOR001W, strain rrp6, active compounds read low 0.975 | S. cerevisiae deletion strains, locus YOR061W, strain CKA2, active compounds read low 1.02 | S. cerevisiae deletion strains, locus YOR069W, strain VPS5, active compounds read low 1.01 | S. cerevisiae deletion strains, locus YOR070C, strain gyp1, active compounds read low 1 | S. cerevisiae deletion strains, locus YOR080W, strain dia2, active compounds read low 1 | S. cerevisiae deletion strains, locus YOR083W, strain WHI5, active compounds read low 0.983 | S. cerevisiae deletion strains, locus YOR106W, strain vam3, active compounds read low 0.981 | S. cerevisiae deletion strains, locus YOR136W, strain idh2, active compounds read low 0.992 | S. cerevisiae deletion strains, locus YOR144C, strain elg1, active compounds read low 0.998 | S. cerevisiae deletion strains, locus YOR184W, strain ser1, active compounds read low 0.982 | S. cerevisiae deletion strains, locus YOR231W, strain MKK1, active compounds read low 0.971 | S. cerevisiae deletion strains, locus YOR265W, strain rbl2, active compounds read low 1.02 | S. cerevisiae deletion strains, locus YOR270C, strain vph1, active compounds read low 0.997 | S. cerevisiae deletion strains, locus YOR290C, strain snf2, active compounds read low 0.952 | S. cerevisiae deletion strains, locus YOR316C, strain cot1, active compounds read low 0.994 | S. cerevisiae deletion strains, locus YPL051W, strain arl3, active compounds read low 0.993 | S. cerevisiae deletion strains, locus YPL055C, strain LGE1, active compounds read low 1 | S. cerevisiae deletion strains, locus YPL078C, strain atp4, active compounds read low 0.984 | S. cerevisiae deletion strains, locus YPL106C, strain sse1, active compounds read low 0.994 | S. cerevisiae deletion strains, locus YPL240C, strain hsp82, active compounds read low 1.01 | S. cerevisiae deletion strains, locus YPL256C, strain CLN2, active compounds read low 0.998 | S. cerevisiae deletion strains, locus YPR119W, strain clb2, active compounds read low 0.991 | S. cerevisiae deletion strains, locus YPR141C, strain kar3, active compounds read low 0.998 | S. cerevisiae deletion strains, locus YPR163C, strain tif3, active compounds read low 1 | S. cerevisiae deletion strains, locus YPR167C, strain met16, active compounds read low 0.997 | S. cerevisiae deletion strains, strain wtn01, active compounds read low 1.02 | S. cerevisiae strains, strain wild type, active compounds read low 1.01
